Compound activity as filed in PubChem.
RGS8-Gao: human RGS8-Galphao interaction regulation | P09471 | multiplexed bead flow cytometry, RGS8-Galphao binding; actives lie on both sides | actives 0.34% (n = 220,000) | response (percent of control binding), % at 10 µM | AID 1423; in the data active means response below about 60% or above about 140%; inactive means in between;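 further: Galphao activated as the GDP aluminium fluoride complex binding bead-coupled RGS8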
Target sequence (P09471 whole entry, looked up): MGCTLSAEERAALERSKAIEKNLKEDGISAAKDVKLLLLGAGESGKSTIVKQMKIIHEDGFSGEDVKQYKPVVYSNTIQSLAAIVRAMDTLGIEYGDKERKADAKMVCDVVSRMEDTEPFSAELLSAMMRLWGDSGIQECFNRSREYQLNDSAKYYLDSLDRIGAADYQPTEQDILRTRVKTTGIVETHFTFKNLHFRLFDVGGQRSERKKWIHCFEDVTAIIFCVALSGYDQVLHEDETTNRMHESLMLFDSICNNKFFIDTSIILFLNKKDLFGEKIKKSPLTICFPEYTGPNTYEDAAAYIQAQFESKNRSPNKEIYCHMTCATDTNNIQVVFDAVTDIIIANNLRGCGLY
GSH bead fluor: compound fluoresces at 488/530 nm on GSH beads; fluorescence (KMESF) at 10 µM; GSH beads flow cytometry, compound fluorescence 488/530 nm; active compounds read high; actives 0.25% (n = 190,000); in the data active means fluorescence above about 89;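 further: glutathione beads carrying GST-tagged Bcl family fusion proteins plus one bare bead set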
RGS16-Gao: RGS16-Galphao interaction regulator (human) | O15492+P09471 | bead-based flow cytometry RGS16-Galphao binding, fluorescence; actives lie on both sides | binding response (% of control), % at 10 µM | actives 0.38% (n = 220,000) | AID 1441;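 further: Galphao activated by GDP with aluminum fluoride before binding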
Target sequence (O15492 whole entry, looked up): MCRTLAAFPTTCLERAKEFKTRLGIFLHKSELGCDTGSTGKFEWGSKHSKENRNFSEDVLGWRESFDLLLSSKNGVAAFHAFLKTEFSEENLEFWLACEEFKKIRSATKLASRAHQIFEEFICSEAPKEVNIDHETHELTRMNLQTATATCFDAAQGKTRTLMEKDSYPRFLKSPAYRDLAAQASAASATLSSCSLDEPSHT
Target sequence (P09471 whole entry, looked up): as the sequence (P09471 whole entry, looked up) above
Avidin fluor: avidin bead compound fluorescence profile | fluorescence (KMESF) at 10 µM | actives 0.38% (n = 220,000) | Avidin beads, compound fluorescence 488/530 nm, flow cytometry; active compounds read high; in the data active means fluorescence above about 47
RGS7-Gao reg: regulators of human RGS7-Galphao interaction; Multiplexed bead flow cytometry, RGS7-Galphao binding; actives lie on both sides; binding response (% of control), % at 10 µM; actives 0.35% (n = 220,000); in the data active means binding response below about 49% or above about 150%; inconclusive means no clear call, values can overlap the other calls; inactive means in between;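 further: fluorescent Galphao held in activated GDP-AlF4 state binding bead-coupled RGS7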
RGS4-Gao reg: human RGS4-Galphao interaction regulation; P09471; Multiplexed bead flow cytometry, RGS4-Galphao binding; actives lie on both sides; binding response (% of control), % at 10 µM; actives 0.33% (n = 220,000); AID 1415; in the data active means binding response below about 49% or above about 150%; inactive means in between;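 further: fluorescent Galphao activated with aluminum fluoride binding bead-coupled RGS4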
RGS4-Gao HTS: RGS4-Galphao interaction regulator (human); multiplexed bead flow cytometry, RGS–Galpha-o binding; actives 99% (n = 1,600); shares compounds with RGS16-Gao; RGS4–Galpha-o binding response, % at 10 µM;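 further: fluorescently labeled Galpha-o bound to GDP with aluminium fluoride binding biotinylated RGS beads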
Biotin-avidin: counter-screen: compounds disrupting biotin binding to avidin beads; shares compounds with RGS16-Gao; streptavidin beads, fluorescein-biotin binding, flow cytometry; inhibition, % at 10 µM; 1,700 tested, under 10 active; AID 1783;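 active means inhibition above 50%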;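 further: median green fluorescence of gated singlet beads compared with DMSO control wells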
RGS8-Gao confirm: confirmation of regulators of human RGS8-Galphao interaction; shares compounds with RGS16-Gao; bead-based flow cytometry RGS8-Galphao binding, fluorescence; actives lie on both sides; binding response (% of control), % at 10 µM; actives 3% (n = 1,700); in the data active means binding response below about 72% or above about 130%; inactive means in between;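 further: Galphao activated as GDP AlF4 complex before binding bead RGS8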
RGS7-Gao confirm: confirmation of regulators of human RGS7-Galphao interaction; AID 1837; response (percent of control binding), % at 10 µM; bead-based flow cytometry RGS7-Galphao binding; actives lie on both sides; actives 7.8% (n = 1,700); shares compounds with RGS16-Gao; in the data active means response below about 75% or above about 130%; inactive means in between;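 further: fluorescent Galphao activated with GDP and aluminum fluoride binding bead-coupled RGS7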
RGS16-Gao single: confirmation of regulators of human RGS16-Galphao interaction | shares compounds with RGS16-Gao | bead-based flow cytometry, RGS16-Galphao binding; actives lie on both sides | response (% of control binding), % at 10 µM | actives 4% (n = 1,700); in the data active means response below about 74% or above about 130%; inactive means in between;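 further: Galphao activated as the GDP aluminium fluoride complex binding bead-coupled RGS16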
RGS4-Gao confirm: RGS4-Galphao interaction regulation, single point confirmation; shares compounds with RGS16-Gao; RGS4-Galphao binding, multiplexed bead flow cytometry; actives lie on both sides; actives 4% (n = 1,700); binding response (% of control), % at 10 µM; in the data active means binding response below about 74% or above about 130%; inactive means in between
RGS19-Gao conf: RGS19-Galphao interaction regulation, single point confirmation; shares compounds with RGS16-Gao; bead-based flow cytometry RGS19-Galphao binding; actives lie on both sides; response (percent of control binding), % at 10 µM; actives 5% (n = 1,700); AID 1841; in the data active means response below about 50% or above about 160%; inactive means in between
Numbers stand for hits; i = inactive; ? = inconclusive; nt = no result given; [ ] = another dose, or the depositor's remark. Only some compounds are listed: those with a hit (about 1.2% of all), similar ones and a draw of the others. Unless noted, how the calls were made is not given here.

SMILES | RGS8-Gao | GSH bead fluor | RGS16-Gao | Avidin fluor | RGS7-Gao reg | RGS4-Gao reg | RGS4-Gao HTS | Biotin-avidin | RGS8-Gao confirm | RGS7-Gao confirm | RGS16-Gao single | RGS4-Gao confirm | RGS19-Gao conf
O=C(CNC(=O)c1ccc(S(=O)(=O)N2CCCC2)cc1)N/N=C/c1ccco1 | i | i | i | i | i | i | nt | nt | nt | nt | nt | nt | nt
Cc1c(C(=O)N/N=C/c2ccc(N(C)C)cc2)[nH]c2ccc(Cl)cc12 | i | i | 23 | i | i | i | 94 | i | i | i | i | i | i
COc1ccccc1NC(=S)c1ccccc1 | i | i | i | i | i | i | nt | nt | nt | nt | nt | nt | nt
Fc1ccc(N/N=C/c2ccncc2)c(F)c1 | i | i | i | i | i | i | nt | nt | nt | nt | nt | nt | nt
CCn1c(SCC(=O)N2CCCC(C)C2)nnc1-c1ccc(S(=O)(=O)N2CCN(C)CC2)cc1 (configuration not stated) | nt | i | nt | nt | nt | nt | nt | i | i | i | i | i | i
O=C(O[C@@H]1OC2COC(=O)c3cc(O)c(O)c(O)c3-c3c(cc(O)c(O)c3O)C(=O)O[C@@H]([C@H]1O)[C@@H]2O)c1cc(O)c(O)c(O)c1 | 44 | i | 23 | i | 22 | 34 | nt | i | 35 | 4.1 | 35 | 19 | 42
O=C(C(c1ccccc1)c1ccccc1)N1CCN(CCN2C(=O)c3cccc4cccc(c34)C2=O)CC1 | i | i | i | i | nt | i | nt | i | i | i | i | i | i
COCCn1c(C)cc(C(=O)COC(=O)c2ccc3ncsc3c2)c1C | 47.2 | i | -52.9 | i | 14.7 | -46.2 | nt | i | i | i | i | i | i
CCc1cccc(CC)c1NC(=O)COC(=O)c1cccc(S(=O)(=O)N2CCc3ccccc3C2)c1 | i | i | i | i | i | i | nt | nt | nt | nt | nt | nt | nt
COC(=O)c1ccc(Oc2ccc3nnc(C)n3n2)cc1 | 142[activator] | i | i | i | i | i | 122 | i | i | i | i | i | i
COCCCNC(=O)c1cc(C(=O)c2ccccc2Br)c[nH]1 | i | i | i | i | i | i | nt | nt | nt | nt | nt | nt | nt
O=C(CO/N=C/c1ccccc1O)N1CCc2ccccc21 | i | i | 191[activator] | i | i | i | 114 | i | i | i | i | i | i
O=C(O)CC12CC3CC(C1)CC(n1ncc(N4CCC5(CC4)OCCO5)c(Cl)c1=O)(C3)C2 | i | nt | i | i | ? | i | nt | nt | nt | nt | nt | nt | nt
Cc1ccc(C)n1-c1ccc(C(=O)O)cc1 | i | i | i | i | 39 | i | 66 | i | i | i | i | i | i
O=S(=O)(NC1CC1)c1ccc(S(=O)(=O)N(Cc2ccccn2)C2CC2)cc1 | i | nt | i | i | ? | i | nt | nt | nt | nt | nt | nt | nt
CC1(C)NC(=O)N(CC(=O)Nc2nc(-c3ccc(F)cc3)cs2)C1=O | i | i | i | 195 | 215.6[activator] | i | 133.1 | i | i | 69.3 | i | i | 48.8
Cc1cc([N+](=O)[O-])nn1CC(=O)NCCc1c[nH]c2ccccc12 | i | i | i | i | i | i | nt | nt | nt | nt | nt | nt | nt
CC(=O)c1cccc(NC(=O)N2CCC(NC(=O)C34CC5CC(CC(C5)C3)C4)CC2)c1 | i | i | i | i | i | i | nt | nt | nt | nt | nt | nt | nt
CCOc1ccc(CCNC(=O)c2cc3sccc3n2C)cc1OCC | 142[activator] | i | i | i | i | 155[activator] | nt | i | i | i | i | i | i
CCN(CC)c1ccc(NC(=O)Cn2c(C(C)NC(=O)c3ccc(C)cc3)nc3ccccc32)cc1 (configuration not stated) | i | i | 191.7[activator] | i | 152.7[activator] | 212.0[activator] | nt | i | i | i | 127.7[activator] | i | 259.0[activator]
O=[N+]([O-])c1ccc(Sc2ccccc2)nc1 | i | i | i | i | i | i | nt | nt | nt | nt | nt | nt | nt
O=C(C1CCN(S(=O)(=O)c2ccc(F)cc2)CC1)N1CCOCC1 | i | i | i | 110 | 167.6[activator] | i | 115.1 | i | i | i | i | i | i
CC(=O)Nc1ccc(Cc2nc3c([nH]2)c(=O)n(C)c(=O)n3C)cc1 | 20.4 | nt | 1.1 | i | ? | -0.7 | nt | i | i | i | i | i | i
COC(=O)c1sc(-c2ccc(Cl)cc2)cc1N | i | nt | i | i | ? | i | nt | nt | nt | nt | nt | nt | nt
Cc1[nH]cnc1CSCCN | i | i | i | i | i | i | nt | nt | nt | nt | nt | nt | nt
SMILES | RGS8-Gao | GSH bead fluor | RGS16-Gao | Avidin fluor | RGS7-Gao reg | RGS4-Gao reg | RGS4-Gao HTS | Biotin-avidin | RGS8-Gao confirm | RGS7-Gao confirm | RGS16-Gao single | RGS4-Gao confirm | RGS19-Gao conf
COCCCNC(=O)c1ccc(N2CCOCC2)c(NS(=O)(=O)c2ccc(OC)cc2)c1 | nt | i | nt | nt | nt | nt | nt | i | i | i | i | i | i
CCCCN(CCCC)S(=O)(=O)c1ccc(NS(=O)(=O)c2ccc(NC(C)=O)cc2)cc1 | i | i | i | i | i | i | nt | nt | nt | nt | nt | nt | nt
CCOc1ccc(N(CC(=O)Nc2ccccc2)S(C)(=O)=O)cc1 | i | i | -46 | i | i | i | 80 | i | i | i | i | i | i
CCOC(=O)c1c(NC(=O)C2CCCO2)sc(C(N)=O)c1C (configuration not stated) | i | i | 295.0[activator] | i | i | i | 111.4 | i | i | i | i | i | i
N#CC(C(=O)Nc1cccc(Cl)c1)=C1Nc2ccccc2N1 | i | i | i | i | i | i | nt | nt | nt | nt | nt | nt | nt
O=C(CSc1nnnn1-c1ccccc1)Nc1ncc2c(n1)CC(c1ccco1)CC2=O (configuration not stated) | 57 | i | i | i | 39 | 35 | nt | i | i | i | i | i | i
CS(=O)(=O)c1nc2ccccc2n1Cc1ccccc1 | nt | i | nt | nt | nt | nt | nt | i | i | i | i | i | i
COc1ccc(NC(=O)NCCc2ccc(Cl)cc2)cc1OC | 11.5 | i | 0.8 | i | -3.3 | 7.0 | nt | i | i | i | i | i | i
COc1cccc(NC(=O)NCCc2ccc(Cl)cc2)c1 | i | i | i | i | i | i | nt | nt | nt | nt | nt | nt | nt
Cc1c(NC(=O)Nc2ccc3c(c2)OCO3)c(=O)n(-c2ccccc2)n1C | i | i | i | 149 | 227[activator] | i | 122 | i | i | i | i | i | i
